# Bioassay records from PubChem.
# The list is not random: actives were taken first. Their share in the collection is about 0.4%.
# GLA inh pH 4.5: qHTS Assay for Inhibitors of Human alpha-Galactosidase at pH 4.5; purified enzyme, 4-MU-alpha-Gal fluorescence, pH 4.5; activity change, negative = inhibition, % at 105 µM; 230,000 tested, under 10 active;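 also: 0% = full activity with enzyme and -100% = basal without enzyme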
# GAA inh: qHTS Assay for Inhibitors of Human alpha-Glucosidase as a Potential Chaperone Treatment of Pompe Disease. purified human GAA, 4-MU-alpha-glucoside fluorescence. Lysosomal alpha-glucosidase (Homo sapiens), P10253. Potency, µM (doses to about 76.9 µM), for inactives: at the highest dose activity change, negative = inhibition, hits mostly inhibitors. 0.005% of 200,000 active;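 also: potency is read from the fitted curve at half-maximal effect; plate controls were uninhibited enzyme wells for no effect and no-enzyme background for full effect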
#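 qHTS format, compound range up to 77 uM. Human lysosomal enzyme at 4 nM, 400 uM 4-MU glucoside substrate, pH 5.0, 20 min room temperature; fluorescence after alkaline stop gives activity normalized to controls.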
# aGlu spleen mod: qHTS Assay for Inhibitors and Activators of Human alpha-Glucosidase From Spleen Homogenate. Lysosomal alpha-glucosidase (Homo sapiens), P10253. human spleen homogenate, 4-MU-alpha-glucoside fluorescence. Potency, µM (doses to about 79.9 µM), without a hit: at the top dose activity change, negative = inhibition, hits mostly inhibitors. 0.006% of 240,000 active. AID 2112, 2009;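 also: potency is read from the fitted curve at half-maximal effect; 0% = enzyme with vehicle and -100% = no enzyme basal signal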
#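 Enzyme source: human spleen homogenate, 1 ug/well. Buffer 50 mM citric acid/K phosphate pH 5.0, 0.01% Tween-20. 4-MU-alpha-glucoside 1 mM; 37 C x 40 min; NaOH/glycine stop; fluorescence.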
# GAA glycogen: qHTS Assay for Inhibitors and Activators of Human alpha-Glucosidase Cleavage of Glycogen; Potency, µM (top dose mostly 76.4 µM), inactives show top-dose activity change, negative = inhibition, actives largely listed as inhibitors; 0.38% of 300,000 active; recombinant GAA, glycogen substrate, Amplex Red glucose oxidase fluorescence; AID 2100, 2009;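 also: potency is read from the fitted curve at half-maximal effect; 0% = full enzyme reaction and -100% = no-enzyme basal signal; the screen sought inhibitors and activators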
#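 Natural-substrate format: glycogen cleavage by 4 nM human enzyme, glucose read by Amplex Red coupling (Ex 573, Em 610 nm). Normalized to enzyme and no-enzyme controls.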
# GLA spleen mod: qHTS Assay for Inhibitors and Activators of Human alpha-Galactosidase From Spleen Homogenate; Alpha-galactosidase A (Homo sapiens), P06280; human spleen homogenate, 4MU-alpha-Gal fluorescence, 40 min; Potency, µM (doses to about 80 µM), inactives show at the highest dose activity change, negative = inhibition, most hits filed as inhibitors; 0.008% of 240,000 active; AID 2107, 2009;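 also: potency is read from the fitted curve at half-maximal effect; 0% = enzyme with vehicle and -100% = no enzyme basal signal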
# Target sequence (P06280 32-429 limits assumed): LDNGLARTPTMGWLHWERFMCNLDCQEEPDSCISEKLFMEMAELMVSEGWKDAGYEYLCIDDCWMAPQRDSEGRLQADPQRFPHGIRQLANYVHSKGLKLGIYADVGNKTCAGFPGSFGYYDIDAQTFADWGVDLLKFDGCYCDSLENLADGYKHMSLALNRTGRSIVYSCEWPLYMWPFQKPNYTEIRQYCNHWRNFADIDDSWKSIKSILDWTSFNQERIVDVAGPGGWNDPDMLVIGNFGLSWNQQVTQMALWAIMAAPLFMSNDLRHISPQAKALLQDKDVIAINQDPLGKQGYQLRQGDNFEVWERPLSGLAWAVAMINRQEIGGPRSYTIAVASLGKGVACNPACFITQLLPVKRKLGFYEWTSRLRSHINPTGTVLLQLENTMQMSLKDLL
#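 qHTS titration in buffer at pH 5.0. Alpha-galactosidase activity in spleen homogenate was measured via 4-methylumbelliferone release from 1 mM fluorogenic substrate after 40 min at 37C and a pH 10 stop. AC50 came from Hill fits of control-normalized data.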
# Numbers without * were called inactive; ? = inconclusive; . = no result shown; [ ] = dose if it differs, or a comment. Calls follow the shape of the dose curve; as a rule, active = well fitted curve in the direction sought with a large enough effect; inconclusive = small, poorly fitted or top-dose-only effect, or another doubt; inactive = no such curve, though single readings can be large; an effect the other way counts as inactive or inconclusive.
SMILES,GLA inh pH 4.5,GAA inh,aGlu spleen mod,GAA glycogen,GLA spleen mod
NC(N)=NCCC[C@H](N)C(=O)NCC(=O)N[C@@H](CC(=O)O)C(=O)O,.,.,0.3%,.,4.5%
Cc1ccc2oc(=O)c(/C=C(\O)C(C)(C)C)nc2c1,-2.7,-6.6%,1.1%,6.31µM*,9.9%
c1ncc(CCCC2CCNCC2)[nH]1,.,.,5.7%,.,0.7%
CN1CCc2cccc3c2[C@H]1Cc1ccc(O)c(O)c1-3,8.1,2.0%[15.4 µM],5.7%,7.94µM*,-0.4%
COc1cccc(NS(=O)(=O)c2ccc3[nH]cc(C(=O)N4CCCC4)c(=O)c3c2)c1,.,.,.,28.2µM*,.
CC(C)c1ccc(O)c(N)c1,-14.8,2.4%,-7.5%,10µM*,4.5%
C=CCc1cccc(C2C(C)CCC3C(=O)N4C(Cc5c([nH]c6ccccc56)C4c4cc(OC)c(OC)c(OC)c4)C(=O)N32)c1 (stereo not given),.,.,-0.9%[17.4 µM],.,3.1%[17.5 µM]
COc1cc(/C=N/N=C(\N)c2nonc2N)ccc1O,-5.5[21.1 µM],-12.5%,-4.6%,31.6µM*,14.3%
CCC(C)c1ccc(O)c(N)c1 (stereo not given),4.9,-4.3%,9.4%,24.9µM*,12.9%
Cc1cc(C)c(S(=O)(=O)Nc2ccc(O)cc2)c(C)c1,-2.2,-8.2%,6.2%,39.8µM*,-11.6%
CCn1c2ccccc2c2cc(CN3CCN(Cc4ccccc4C)CC3)ccc21,.,.,.,-10.9%[76.3 µM],.
COCCNC(=S)N/N=C/c1ccc(N2CCOCC2)cc1,8.9,4.8%,3.9%,?,2.9%
Cc1cc(C(=O)NNc2ccc(C(C)C)cc2)n(C(C)(C)C)n1,-1.0,.,-5.9%,28.2µM*,-4.0%
COc1cccc(CNn2c(-c3cccc(C)c3)nc3ccccc3c2=O)c1O,-0.5,-1.5%,-7.7%,31.4µM*,-8.8%
COc1ccc(NCC(=O)Nc2ccc(Cl)cc2C)c(OC)c1,-17.3,-4.1%,8.9%,15.7µM*,9.4%
O=C(CSc1nc2ccccc2n1CCc1ccccc1)c1ccc(O)c(O)c1,-2.8,-4.5%,-15.5%,3.98µM*,-7.4%
CCCCCCCCCCC(C)=O,.,.,-4.4%,.,-13.1%
CCOC(=O)c1c(/N=C/c2ccc(OC)cc2O)sc2c1CCN(C)C2,-7.4,.,-1.5%,7.4%,1.7%
COc1ccc(-c2cnc(NCc3ccc(C)cc3)n2C)cc1,.,.,.,10µM*,.
CCOc1ccc(S(=O)(=O)Nc2cc(Cl)ccc2O)cc1,-6.9,-4.0%,-7.5%,28.2µM*,-5.8%
CC(=O)c1ccc(Nc2c3ccccc3cc3occc23)cc1,.,.,-0.9%,.,0.5%
COc1ccc2c(c1OC)C(=O)OC2CC(=O)c1ccc(O)c(O)c1 (stereo not given),-11.2,-5.4%,-5.5%,14µM*,2.3%
